ChEMBL document CHEMBL3988442, “University of Dundee, Small-Polar-MMV Screening Library” (2021)

Experiments:
[1] = target: T1, Aspartate--tRNA(Asp/Asn) ligase (Mycobacterium tuberculosis (strain ATCC 25618 / H37Rv)) (UniProt P9WFW3); experiment: Assay for Asp RNA synthetase-1 from Mycobacterium tuberculosis; format: functional; design: scale not given: direction of the effect not stated beside the values; conditions: 30 µM; also: in the data most compounds retested in dose-response had high values
T1 sequence (whole entry): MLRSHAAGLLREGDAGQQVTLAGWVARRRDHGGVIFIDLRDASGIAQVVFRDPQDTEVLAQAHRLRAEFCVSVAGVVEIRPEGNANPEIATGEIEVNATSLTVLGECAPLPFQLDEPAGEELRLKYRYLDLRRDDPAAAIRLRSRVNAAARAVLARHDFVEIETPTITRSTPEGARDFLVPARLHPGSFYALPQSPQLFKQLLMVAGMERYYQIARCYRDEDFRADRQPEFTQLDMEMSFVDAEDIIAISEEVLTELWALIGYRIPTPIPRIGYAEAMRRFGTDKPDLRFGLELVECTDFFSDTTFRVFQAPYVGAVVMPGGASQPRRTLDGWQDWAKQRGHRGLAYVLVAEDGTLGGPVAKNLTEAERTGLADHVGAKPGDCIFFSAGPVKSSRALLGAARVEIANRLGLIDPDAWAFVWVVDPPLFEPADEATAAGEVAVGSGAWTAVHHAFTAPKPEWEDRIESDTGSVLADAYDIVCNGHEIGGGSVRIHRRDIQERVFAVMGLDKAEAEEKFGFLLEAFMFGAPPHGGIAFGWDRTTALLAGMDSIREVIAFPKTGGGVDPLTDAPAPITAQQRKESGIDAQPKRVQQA

[2] = target: Shiga toxin 2 (Escherichia coli O157:H7) (UniProt P09385+P09386); experiment: E. coli 0.157:H7 Shiga Toxin SOP - stx2 screening assay; format: functional; design: scale not given: direction of the effect not stated beside the values; conditions: 30 µM

Row | Compound | Percent Effect [1] [%] | Percent Effect [2] [%]
1 | COc1ccc(CC(=O)NC2(C)CCS(=O)(=O)C2)cc1F (stereo not drawn) | 4.95 | -19.1
2 | CCn1ccnc1CN1CCC(CCC(=O)Nc2ccccc2Cl)CC1 | -0.673 | -30.9
3 | N#Cc1ccc(OCCNc2cccc(C(=O)N3CCOCC3)c2)cc1 | 1.46 | -43.4
4 | CC1(C)CC(N(Cc2ccccc2)Cc2cccnc2)CC(C)(C)N1 | -4.09 | -6.83
5 | Cc1cc(CN(C)C(=O)C2CCCN(C(=O)c3cccs3)C2)no1 (stereo not drawn) | 5.71 | -56.4
6 | COc1cccc(S(=O)(=O)NC(=O)COC2CCCC2)c1 | 2.03 | -4.79
7 | CC(CNC(=O)N1CCN(CC(F)F)CC1)Cc1cccs1 (stereo not drawn) | -1.76 | 0.53
8 | COC(=O)c1ccccc1NC(=O)c1nc2ccccc2n(C)c1=O | 2.38 | -9.47
9 | CSc1ccc(C(CNC(=O)C2CC2)N2CCc3sccc3C2)cc1 (stereo not drawn) | -0.15 | 11.2
10 | c1ccc2sc(N3CCOC(Cn4cccn4)C3)nc2c1 (stereo not drawn) | 6.21 | 12.4
11 | Cc1nc(C)n(CC2CCCN(Cc3nnc(-c4ccco4)o3)C2)n1 (stereo not drawn) | -2.25 | -19.8
12 | Cc1ccc(C(=O)N2CCN(CCCSCC#N)CC2)o1 | 3.17 | -67.1
13 | O=C(NCC(O)c1ccccc1Cl)c1cccc(-n2cnnn2)c1 (stereo not drawn) | 7.85 | 2.65
14 | CN1CCC(Cc2cc(Nc3ncccn3)ncn2)CC1 | 7.7 | 7.59
15 | CCn1c(Cn2cncn2)nnc1C1CCN(Cc2ccc(C)o2)CC1 | -3.48 | 18.7
16 | COCCc1noc(CN2CCc3nn(C(C)C)c(=O)cc3C2)n1 | -0.0281 | 19.6
17 | CCCc1noc(CN2CCCC2c2c(C)nn(C)c2OC)n1 (stereo not drawn) | -5.33 | 4.3
18 | CCNS(=O)(=O)c1ccc(C)c(C(=O)N(C)Cc2ccco2)c1 | 2.92 | 0.315
19 | CC(C)(O)CN1CCN(C(=O)c2cc3ccccc3c(=O)[nH]2)CC1 | -2.19 | -6.56
20 | CCn1c(Cn2cncn2)nnc1C1CCN(Cc2ccncc2)CC1 | 4.98 | 0.0626
21 | CC(c1nc(C(C)(C)C)no1)N1CCN(CC(=O)N2CCOCC2)CC1 (stereo not drawn) | -1.23 | 7.56
22 | O=C(CCc1ccccc1)N1CCn2cc(Cn3cncn3)nc2C1 | -1.12 | -10
23 | Cc1cccc(-c2ccc3nc(C4CCN(CC5CC5)CC4)nn3c2)c1 | -1.89 | -31.4
24 | CC(=O)N1CCC2(CC1)C(=O)N(CC1CC1)c1ccccc12 | -1.18 | -4.33
25 | COCc1nc(C(=O)NS(=O)(=O)c2ccc(C)cc2C)cs1 | 0.811 | -0.5

Row | Compound | Percent Effect [1] [%] | Percent Effect [2] [%]
26 | CO[C@@H]1CCN(Cc2cnn(C)c2)[C@@H]2CN(Cc3ccco3)C[C@@H]21 | -4.07 | -22
27 | Cc1ccc2c(n1)N(C)CCN(C(=O)C1CC1)C2 | 9.78 | -13.9
28 | Cn1cc(C(=O)CC2CCCN2C(=O)c2n[nH]c3ccccc23)cn1 (stereo not drawn) | -3.71 | 0.49
29 | CC(=O)N1CCCC1c1ccc(-c2c(C)noc2C)cn1 (stereo not drawn) | -1.44 | -2.58
30 | CN(Cc1ccsc1)C(=O)c1cc2c([nH]c1=O)CCCC2=O | -1.51 | 12.2
31 | CC(C)c1noc(C(C)N2CCN(Cc3ccsc3)CC2)n1 (stereo not drawn) | -3.93 | 27.9
32 | CCNC(=O)c1ccnc(NCC2COc3cc(OC)ccc3C2)c1 (stereo not drawn) | -2.64 | -9.33
33 | Cc1noc(C)c1CN(C)C(=O)c1ccc(NC2CC2)nc1 | 5.06 | 26.3
34 | Cc1cc(N2CCN(C(=O)c3cc(Cl)c[nH]3)CC2)nc(N)n1 | 3.4 | -96.7
35 | CC(=O)NCC(=O)N1CC[C@H](OCC2CC2)[C@@H]1Cc1cccnc1 | 1.14 | 5.09
36 | CCc1nnc2n1CCN(CCS(=O)(=O)c1ccccc1)C2 | -3.04 | 8.79
37 | Cc1ccc(-c2nnc(CNCCn3cc(C)cn3)o2)cc1 | 2.15 | -42
38 | CCS(=O)(=O)CC(=O)NC(c1ccccc1)C1CCCCC1 (stereo not drawn) | 3.23 | 7.43
39 | Cn1cc(C2CC(=O)NC23CCN(c2ncc(F)cn2)CC3)cn1 (stereo not drawn) | 0.844 | -18.9
40 | CN(C(=O)c1cccc(C(=O)NS(C)(=O)=O)c1)c1ccccc1 | 9.93 | -20.1
41 | O=S(=O)(Cc1ccccc1)N1CCCn2cnc(CN3CCCC3)c2C1 | 16 | -5.12
42 | CCOc1ccc(C(=O)NS(=O)(=O)c2cncc(Br)c2)cc1OC | -5.81 | -12
43 | O=C(NCCN1CCCCC1)c1scnc1Cl | -1.07 | 30.3
44 | O=C1CC(c2ccco2)c2sc(C(=O)O)c(-c3ccccc3)c2N1 (stereo not drawn) | 7.4 | 19
45 | O=C(c1ccccn1)N1C[C@@H]2CC[C@H](C1)N(C(=O)CCc1cccs1)C2 | 12 | -22
46 | CCc1nc(CN(C)CC2CCN(CC(C)O)CC2)no1 (stereo not drawn) | -3.85 | 11
47 | N#Cc1ncn(CC(=O)Nc2cc(Cl)ccc2F)n1 | 9.55 | -46.7
48 | CN(Cc1cn2c(n1)CN(C(=O)CC1CC1)CC2)Cc1ccco1 | -0.868 | -5.93
49 | COc1c(CNCc2cccc(Cn3ccnc3)c2)c(C)nn1C | 7.35 | 14.4
